According to PMC4552634, “A New Set of Chemical Starting Points with Plasmodium falciparum Transmission-Blocking Potential for Antimalarial Drug Discovery” (PLoS ONE, 2015):
Hit rate of the full screen: of about 13,000 compounds, about 3,200 (25%) showed an effect of 50% or more. This is one part of the list.

Each compound was assayed on P. falciparum stage V gametocytes. Conditions: 48 h, 5 µM; inhibitor.
Design: BacTiter-Glo ATP luminescence viability of purified stage V gametocytes in 384-well plates, per cent inhibition versus DMSO

Row | SMILES | % Inhibition [%]
1 | CCNC(C)(C)CN(Cc1ccc(-c2ccc(C(F)(F)F)cc2)cc1)C(=O)Cn1c(CCc2cccc(F)c2F)nc(=O)c2ccccc21 [TCMDC-141047] | 102.8
2 | O=C(Nc1cccc(-c2ccc(CN3CCCC3)cc2)c1)c1ccc(Cl)cc1 [TCMDC-132630] | 10.82
3 | CCc1cn2c3c(cc(C(=O)N[C@@H](Cc4cccc(F)c4)[C@H](O)CNC4CCOCC4)cc13)N(C)S(=O)(=O)CC2 [TCMDC-135661] | 11.24
4 | CC(=O)N1CCC(C(=O)Nc2ccc(-c3cccc(-c4nc5ccc(C(F)(F)F)cc5[nH]4)c3)cc2)CC1 [TCMDC-132166] | -13.72
5 | Cc1ccc(Nc2nc3cc(N(C)c4ccnc(Nc5cccc(CCS(C)(=O)=O)c5)n4)ccc3n2C)cc1 [TCMDC-138853] | -59.51
6 | COc1ccc2nc(C)cc(Nc3ccc(Oc4ccc(Cl)c5ccccc45)c(Cl)c3)c2c1 [TCMDC-123856] | 5.816
7 | O=C1O[C@H](c2ccccc2)[C@H](c2ccccc2)N(C(=O)OCc2ccccc2)[C@H]1Cc1ccccc1C1CCCC1 [TCMDC-137303] | 5.453
8 | Cc1cc(=O)c(-c2ccc(Oc3cccc(Cl)c3)cc2)c(C)[nH]1 [TCMDC-137265] | 67.32
9 | CN1CCN(c2ccnc3ccc(NC(=O)Nc4cccc5ccccc45)cc23)CC1 [TCMDC-139346] | 6.615
10 | Cc1cc(NCCC(=O)Nc2ccccc2)nc(NCCc2cccs2)n1 [TCMDC-134872] | 26.35
11 | Cc1[nH]c(C)c(-c2ccc(-c3ccc4c(c3)OCO4)nc2)c(=O)c1Br [TCMDC-136161] | 79.48
12 | COc1ccc(CN(C)CCCCc2ccc(NC(=O)COc3cccc4sc5ccccc5c(=O)c34)cc2)cc1OC [TCMDC-131960] | 103.7
13 | Fc1cccc(Cl)c1-c1nc(NCCC(c2ccccc2)c2ccccc2)no1 [TCMDC-134175] | -12.09
14 | NC1CCCN(Cc2cccc(-c3cccc(-c4nc5ccccc5[nH]4)c3)c2)C1 (stereo not drawn) [TCMDC-133877] | 56.31
15 | CS(=O)(=O)c1ccc(-n2nc(C(F)(F)F)cc2-c2ccc(C=NOCC(=O)O)o2)cc1 [TCMDC-132015] | -3.43
16 | COc1ccc2nccc(NC(=O)C3(O)CCC(NCc4ncc5c(c4Cl)OCCO5)CC3)c2n1 (stereo not drawn) [TCMDC-141562] | 2.096
17 | COC(=O)c1ccc(CC(C)NCC(O)c2cccc(C(F)(F)F)c2)c(OC)c1 (stereo not drawn) [TCMDC-131469] | 14.6
18 | COc1cc2nc(N3CCC(CNC(=O)c4ccc(-c5ccc(C#N)cc5)cc4)CC3)nc(N)c2cc1OC [TCMDC-138713] | 15.4
19 | COc1ccc(CNC(=O)NC2CCN(c3ccnc(Nc4cc(OC)c(OC)c(OC)c4)n3)C2)cc1 (stereo not drawn) [TCMDC-133619] | -40.46
20 | CC(=O)Nc1nc(C(=O)Nc2cccc(-c3cccc(-c4nc5ccccc5[nH]4)c3)c2)cs1 [TCMDC-137121] | -11.21
21 | CC(=O)Nc1ccc(C(=O)Nc2cccc(-c3cccc(-c4nc5ccccc5[nH]4)c3)c2)cn1 [TCMDC-136820] | 6.09

Row | SMILES | % Inhibition [%]
22 | O=C(NCCc1ccccc1)[C@H](Cc1ccccc1)Nc1ccnc(NCC2CCCCC2)n1 [TCMDC-134711] | 29.07
23 | FC(F)(F)c1ccc2[nH]c(-c3ccc(-c4ccc(CNCCc5ccncc5)cc4)cc3)nc2c1.O=C(O)C(F)(F)F [TCMDC-132852] | -64.17
24 | CCNc1cc(C)nc(Nc2ccc(NC(=O)c3cccs3)cc2)n1 [TCMDC-124981] | -23.08
25 | Cc1cc(Nc2ccc(C(C)(C)C)cc2)c2[nH]ncc2n1 [TCMDC-131536] | -25.63
26 | O=C(c1cccc(-c2cccc(-c3nc4cc(F)ccc4[nH]3)c2)c1)N1CCCCC1CN1CCC(O)C1 (stereo not drawn) [TCMDC-132350] | 0.1683
27 | CCS(=O)(=O)c1ccc(OC)c(Nc2nccc(-c3c(-c4cccc(NC(=O)c5c(F)cccc5F)c4)nn4ncccc34)n2)c1 [TCMDC-135682] | 81.78
28 | O=C(O)C(F)(F)F.c1cc(CN2CCN(c3ccncc3)CC2)cc(-c2ccc(-c3nc4ccccc4[nH]3)s2)c1 [TCMDC-132909] | 11.83
29 | Cc1ccc(O)c(-c2cc(C(=O)Nc3ccc(S(=O)(=O)N4CCCC(C)C4)cc3)[nH]n2)c1 (stereo not drawn) [TCMDC-125202] | -32.7
30 | CCOc1ccc2nc(C)cc(NN=Cc3ccncc3)c2c1 [TCMDC-142046] | -27.59
31 | CC(C)(CNCc1ccc(C(F)(F)F)cc1)c1nc(-c2ccc(Cl)c(O)c2)c(-c2ccncc2)[nH]1 [TCMDC-140689] | 22.22
32 | COc1cc2c(cc1C(F)(F)F)N(C(=O)Nc1cccc(-c3ccc(CN(C)C)cc3)c1)CC2 [TCMDC-139014] | 97.51
33 | O=C(Nc1cccc(-c2csc(-c3nc4ccccc4[nH]3)c2)c1)c1cccnc1 [TCMDC-132403] | 77.71
34 | CN(C)CCNC(=O)c1cccc(-c2cnc3ccc(NCc4ccc(Cl)c(Cl)c4)nn23)c1 [TCMDC-136677] | 49.91
35 | OC(c1ccccc1)C1CN(CCC2CC3CCC2C3)CCC1(O)c1ccccc1 (stereo not drawn) [TCMDC-131996] | -67.18
36 | CN1CC=C(c2c[nH]c3ccc(Br)cc23)CC1 [TCMDC-139098] | -11.28
37 | Cc1cc(N2CCCC2)nc(Nc2ccc(NC(=O)COc3ccccc3)cc2)n1 [TCMDC-124969] | -41.99
38 | CC(=O)Nc1nc(-c2ccccc2)[nH]c1C(N)=O [TCMDC-131311] | -1.405
39 | CC(C)c1ccc(CN2CCC(CNC(=O)c3cc(-c4ccccc4F)cs3)C2)cc1 (stereo not drawn) [TCMDC-134436] | 107.7
40 | Cc1cccc2[nH]c(-c3cccc(-c4ccc(NC(=O)c5cnn6cccnc56)cc4)c3)nc12 [TCMDC-136868] | -35.86
41 | OC(c1cccc(OCc2ccccc2)c1)C1CN(CCc2ccccc2)CCC1(O)c1ccccc1 (stereo not drawn) [TCMDC-131997] | 1.971
42 | O=C(NCCN1CCCC1)N1CCCN(c2ncnc3cc(-c4ccc(Cl)cc4)sc23)CC1 [TCMDC-134394] | -0.6581

Row | SMILES | % Inhibition [%]
43 | CCCc1cc(Cc2cnc(N)nc2N)c2cccnc2c1OC [TCMDC-138034] | 13.25
44 | OC(COc1ccccc1-c1nc2ccccc2o1)CN1CCCN(CCc2ccccc2)CC1 (stereo not drawn) [TCMDC-141430] | 28.2
45 | O=C(/C=C/c1ccc(Cl)c(Cl)c1)N1CCC(CN2CCC(c3c[nH]c4ccncc34)CC2)CC1 [TCMDC-140074] | 108.3
46 | O=C(NC(CCCN1CCC(c2ccccc2)CC1)c1ccc(Cl)c(Cl)c1)c1cc(C(F)(F)F)cc(C(F)(F)F)c1 (stereo not drawn) [TCMDC-141900] | 23.85
47 | CCOC(=O)CCCCOc1c(OC)cc(Cc2cnc(N)nc2N)cc1OC [TCMDC-137291] | 2.332
48 | CC(=O)Nc1ccc(OCCN(CC(C)(C)C)c2ccc(C#N)c(C(F)(F)F)c2)c(Cl)c1 [TCMDC-132786] | 66.46
49 | COc1ccc(-c2cccc(NC(=O)c3cccc(C#N)c3)c2)cc1CN1CCNCC1 [TCMDC-132620] | 19.71
50 | Cc1nc2nc(N)nc(N)c2c(C)c1Cc1ccc(O)cc1 [TCMDC-137637] | -12.62
51 | COc1cc2nc(N3CCN(C(=O)c4c(Cl)nsc4-c4ccccc4Cl)CC3)nc(N)c2cc1OC.O=C(O)C(F)(F)F [TCMDC-138186] | 103.1
52 | CCCc1ccc(-c2csc(NC(=O)c3ccc([N+](=O)[O-])o3)n2)cc1 [TCMDC-125314] | 1.071
53 | O=C(Nc1cccc(-c2ccc(-c3nc4ccc(F)cc4[nH]3)cc2)c1)c1cccnc1 [TCMDC-136923] | 8.252
54 | CNc1ccc(CNCc2cccc(-c3ccc(-c4nc5cccc(C)c5[nH]4)s3)c2)cc1.O=C(O)C(F)(F)F [TCMDC-132983] | 78.71
55 | CC1CN(c2cnn(Cc3ccc(NC(=O)Nc4ccc(-c5ccccc5)cc4)cc3)c(=O)c2Cl)CC(C)N1 (stereo not drawn) [TCMDC-141940] | 80.37
56 | CNC(=O)NC1=NC(C)(C)N(OCc2ccc(Cl)c(Cl)c2)C(NC(=O)NC)=N1 [TCMDC-131694] | 10.36
57 | O=C(Nc1ccc2c(c1)CN(Cc1ccc(N3CCCC3)o1)CCC2)c1ccoc1 [TCMDC-134723] | -9.381
58 | NC1CCN(CCNCc2cccc(-c3ccc(-c4nc5ccc(C(F)(F)F)cc5[nH]4)cc3)c2)C1 (stereo not drawn) [TCMDC-133841] | 98.1
59 | Cn1nc2ccc3ccccc3c2nc1=N [TCMDC-131260] | 93.18
60 | Cl.Nc1ccnc2ccc(OCCCCCCc3ccccc3)cc12 [TCMDC-139072] | -2.454
61 | O=C1C(C2CCC(c3ccc(Cl)cc3)CC2)=C2OCC3COC2(O3)c2ccccc21 (stereo not drawn) [TCMDC-138169] | 65.18
62 | Cc1nc(N=C(N)N)nc2cc3c(cc12)CCC3 [TCMDC-141187] | 84.12
63 | CCN(CC)c1ccc(C(c2ccc(N(CC)CC)cc2)c2ccc([N+](=O)[O-])cc2)cc1 [TCMDC-131286] | -67.18
